# Source: PubChem BioAssay AID493170 (National Center for Advancing Translational Sciences (NCATS), 2011)
# Inconclusive results are not listed. Where a call stands in place of a potency, no number is given. Calls of active or inactive are those of the source. The call rests on the fitted dose curve; in most records, active means well fitted inhibition curve with a large enough effect; inconclusive means small, poorly fitted or top-dose-only effect, or effect the other way; inactive means flat fitted curve, though single readings scatter.
# Target: Ubiquitin carboxyl-terminal hydrolase 2 (Homo sapiens) (UniProt O75604)
# Sequence (O75604 whole entry, looked up): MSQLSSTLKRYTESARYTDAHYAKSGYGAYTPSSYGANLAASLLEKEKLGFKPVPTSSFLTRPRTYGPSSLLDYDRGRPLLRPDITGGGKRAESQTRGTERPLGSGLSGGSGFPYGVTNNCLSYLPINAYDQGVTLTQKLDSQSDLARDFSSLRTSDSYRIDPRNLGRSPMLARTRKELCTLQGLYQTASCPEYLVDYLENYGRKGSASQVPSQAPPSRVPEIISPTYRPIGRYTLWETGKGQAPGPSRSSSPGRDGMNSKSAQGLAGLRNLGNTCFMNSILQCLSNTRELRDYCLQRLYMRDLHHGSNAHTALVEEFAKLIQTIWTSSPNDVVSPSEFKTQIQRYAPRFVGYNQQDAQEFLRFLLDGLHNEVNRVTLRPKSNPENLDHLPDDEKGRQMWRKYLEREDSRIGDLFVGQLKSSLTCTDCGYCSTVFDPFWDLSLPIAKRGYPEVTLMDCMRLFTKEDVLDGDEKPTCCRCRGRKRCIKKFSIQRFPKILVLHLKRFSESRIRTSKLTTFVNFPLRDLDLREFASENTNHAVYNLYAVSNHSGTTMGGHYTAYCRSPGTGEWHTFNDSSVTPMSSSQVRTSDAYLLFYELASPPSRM
# Assay: Ub-rhodamine 110 based assay for inhibitors Ubiquitin-specific Protease USP2a; further: nearly all actives have a fitted effect of over 50% in size
# Details: USP2a Ub-rhodamine110 cleavage, fluorescence; series mostly up to 38.3 µM
# Procedure, shortened: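 5 nM USP2a preincubated with compounds for 30 min at RT in 20 mM Tris-HCl pH 8.0, 2 mM CaCl2, 2 mM beta-mercaptoethanol, 0.05% CHAPS. Cleavage of 150 nM Ub-rhodamine 110 read kinetically (Ex 485/Em 531) for 7 min.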
# Potency means the concentration at half of the fitted maximal effect.
row,Compound,Potency
1,C[C@](N)(Cc1ccc(O)c(O)c1)C(=O)O,inactive
2,Cc1ccc(OCC(=O)Nc2ccc(N3CCCC3)cc2)cc1C,10 µM (active)
3,COc1ccccc1-n1c(SCC(=O)Nc2ccc(C)cc2)nc(O)cc1=O,inactive
4,CC(C)C(=O)Nc1ccc(C(=O)N2CCCCCC2)cc1,inactive
5,COc1ccc(S(=O)(=O)N2CCCCC2)cc1NC(=O)Cc1c[nH]c2ccccc12,inactive
6,Cc1noc(NS(=O)(=O)c2ccc(N3CC(O)=C(c4ccccc4)C3=N)cc2)c1C,inactive
7,C(=N\N(c1ccccc1)c1ccccc1)/c1ccccn1,inactive
8,CCC(C)c1ccc(O)c(N)c1 (stereo unspecified),inactive
9,Cc1ccc(O)c(CC(C)C)n1,inactive
10,COc1ccc(-c2nc3cc(NC(=O)Cc4ccc(OC)c(OC)c4)ccc3o2)cc1,inactive
11,C=C(C)COc1ccc(-c2[nH]ncc2Oc2ccccc2OCC)c(O)c1,inactive
12,CCOC(=O)N1CCC(NC(=O)c2ccc(OC)c(CN3CC(=O)N4CCCC4C3=O)c2)CC1 (stereo unspecified),inactive
13,NC(=O)CC(NC(=O)Cc1ccc(Br)cc1)c1ccc(N2CCC(Cc3ccccc3)CC2)c([N+](=O)[O-])c1 (stereo unspecified),inactive
14,Cn1c(C(=O)NCCCN2CCN(c3ccccc3F)CC2)cc2c(=O)n(C)c3ccccc3c21,inactive
15,COc1ccc(/C=C2\SC(=O)N(CC(=O)Nc3cccc(C)c3)C2=O)cc1O,8.91 µM (active)
16,C=C1c2cccc(O)c2C(=O)C2C(=O)[C@]3(O)C(=O)C(C(N)=O)C(=O)[C@@H](N(C)C)[C@@H]3[C@@H](O)[C@H]12 (stereo partly specified),8.91 µM (active)
